# According to the supplement of paper PMC6522484:
# ± gives the standard deviation of the averaged measurements.
# Assays:
# DLD1 [1] = test: cell viability (CellTiter-Glo) relative to plate median (fraction of plate median); higher = more viable cells; settings: 5 µM; treatment time 24 h; reporter: 7TFP
# Method in brief: (§1)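 Luminescence, normalised well by well to the plate median, is tabulated as a mean of independent replicates. There were two replicates, run on colorectal cancer lines stably transduced with lentiviral TCF/Wnt firefly luciferase reporters and dosed with library compounds at a final 5 µM for 24 h. Readouts were firefly luciferase or CellTiterGlo on parallel plates.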
# HCT116 = test: as above; settings: 5 µM; treatment time 24 h; reporter: TCF4/Wnt
# Method in brief: as §1
# SW480 [2] = test: as above; settings: 5 µM; treatment time 24 h; reporter: 7TFP
# Method in brief: as §1
# DLD1 [3] = test: TCF/Wnt firefly luciferase reporter signal relative to plate median (fraction of plate median); higher = higher Wnt reporter signal; settings: 5 µM; treatment time 24 h; reporter: 7TFP
# Method in brief: as §1
# SW480 [4] = test: as above; settings: 5 µM; treatment time 24 h; reporter: 7TFP
# Method in brief: as §1
SMILES,cell viability (DLD1 [1]),cell viability (HCT116),cell viability (SW480 [2]),TCF/Wnt firefly luciferase reporter signal (DLD1 [3]),TCF/Wnt firefly luciferase reporter signal (SW480 [4])
C/C=C/c1ccc(OC)cc1,1.07 ± 0.021,0.987 ± 0.047,1.03 ± 0.062,0.925 ± 0.12,0.943 ± 0.0014
CCOC(=O)[C@H](CCc1ccccc1)N[C@@H](C)C(=O)N1[C@H](C(=O)O)C[C@@H]2CCC[C@@H]21,1.11 ± 0.17,1.08 ± 0.014,1.1 ± 0.042,1.06 ± 0.035,1.06 ± 0.1
O=C(/C=C/C=C/c1ccc2c(c1)OCO2)N1CCCCC1,1 ± 0.038,1.05 ± 0.12,1.03,1.16 ± 0.18,1.08 ± 0.19
CC(=O)O[C@@H]1C=C[C@]2(C)C(C[C@@H](OC(C)=O)[C@]3(C)C4=CC(=O)O[C@H](c5ccoc5)[C@@]4(C)CCC23)C1(C)C (stereo not given in full),1.06 ± 0.035,1.08 ± 0.042,1.03 ± 0.014,1.09 ± 0.021,1.12 ± 0.078
CCN1CCN(C(=O)N[C@@H](C(=O)N[C@@H]2C(=O)N3C(C(=O)O)=C(CSc4nnnn4C)CS[C@H]23)c2ccc(O)cc2)C(=O)C1=O,0.973 ± 0.053,1.06 ± 0.035,0.951 ± 0.023,0.886 ± 0.042,1.01 ± 0.098
COC(=O)C1=CO[C@@H](O[C@@H]2O[C@H](CO)[C@@H](O)[C@H](O)[C@H]2O)[C@@H]2[C@@H](C)[C@@H](O)C[C@H]12,1.045 ± 0.0071,1.02 ± 0.047,1.06 ± 0.035,1.01 ± 0.016,1.09 ± 0.064
CO[C@@H]1[C@H](O)[C@@H](C)O[C@@H](OC[C@H]2[C@@H]3O[C@H]3/C=C/C(=O)[C@@](C)(O)C[C@H](C)[C@H](O[C@@H]3O[C@H](C)C[C@H](OC)[C@H]3O)[C@@H](C)/C=C/C(=O)O[C@@H]2C)[C@@H]1OC [Chalcomycin],1.04 ± 0.083,1.1 ± 0.071,1.01 ± 0.048,0.869 ± 0.094,0.965 ± 0.034
CCCCc1nc(Cl)c(CO)n1Cc1ccc(-c2ccccc2-c2nnn[nH]2)cc1,0.909 ± 0.09,0.921 ± 0.052,1.02 ± 0.045,1.08 ± 0.25,0.715 ± 0.37
CC[N+](C)(C)c1cccc(O)c1,0.956 ± 0.091,0.984 ± 0.013,0.908 ± 0.041,0.92 ± 0.14,0.915 ± 0.044
CCN(CC)CCCC(C)Nc1ccnc2cc(Cl)ccc12 (stereo not given),1.05 ± 0.096,1.04 ± 0.12,1.05 ± 0.028,0.974 ± 0.024,1.045 ± 0.0071
CC1(C)CC2C1CCC1(C)OC2(C)CCC1O (stereo not given),1.045 ± 0.0071,1.1 ± 0.014,1.06 ± 0.028,1.02 ± 0.036,0.994 ± 0.094
CC(C)CCCC(C)N (stereo not given),0.99 ± 0.012,0.929 ± 0.031,0.9345 ± 0.0092,0.875 ± 0.03,0.9465 ± 0.0078
CC1CCc2cc(F)cc3c(=O)c(C(=O)O)cn1c23 (stereo not given),1.05 ± 0.071,1.05 ± 0.15,0.972 ± 0.013,0.953 ± 0.039,1.07 ± 0.014
COc1ccc(-c2cc(=O)c3cc(OC)ccc3o2)cc1,0.967 ± 0.031,0.964 ± 0.065,0.998 ± 0.059,1.17 ± 0.057,1.33 ± 0.014
O=C(Cn1ccnc1[N+](=O)[O-])NCCO,0.992 ± 0.04,0.989 ± 0.1,0.9935 ± 0.0092,1.09 ± 0.17,1.02 ± 0.038
CC1CCC2(OC1)OC1CC3C4CCC5C[C@@H](O)CCC5(C)C4=CCC3(C)C1[C@@H]2C (stereo partly drawn) [3beta-HYDROXYISOALLOSPIROST-9(11)-ENE],1.02 ± 0.021,0.997 ± 0.12,0.973 ± 0.052,1.02 ± 0.11,1.01 ± 0.016
Nc1nc(/C(=C/CC(=O)O)C(=O)N[C@@H]2C(=O)N3C(C(=O)O)=CCS[C@H]23)cs1,0.988 ± 0.06,1.03 ± 0.021,0.985 ± 0.0042,1.13 ± 0.22,1.01 ± 0.052
CCCCCc1c2c(cc(O)c1C(=O)O)OC(=O)c1c(cc(OC)cc1C(=O)CCCC)O2,0.958 ± 0.036,0.973 ± 0.14,1 ± 0.013,0.963 ± 0.034,1.05 ± 0.16
CC[C@H](C)C(=O)O[C@H]1C[C@H](O)C=C2C=C[C@H](C)[C@H](CC[C@@H](O)C[C@@H](O)CC(=O)O)[C@H]21,1.03 ± 0.014,1.02 ± 0.028,0.989 ± 0.0028,1.04 ± 0.076,0.928 ± 0.16
Clc1ccc2c(c1)CCc1cccnc1C2=C1CCNCC1,0.992 ± 0.011,1.07 ± 0.021,0.97 ± 0.021,1 ± 0.015,1.12 ± 0.014
O=C(N[C@H](CO)[C@H](O)c1ccc([N+](=O)[O-])cc1)C(Cl)Cl,0.939 ± 0.013,0.918 ± 0.14,1.04 ± 0.042,1.09 ± 0.085,1 ± 0.013
COc1cc(/C=C/C(=O)O)ccc1O [Ferulic acid (Biofocus)],0.923 ± 0.17,1.05 ± 0.028,1.02 ± 0.014,0.962 ± 0.012,1.04 ± 0.069
CC(=O)OCC(=O)[C@@]1(O)[C@@H](C)C[C@H]2[C@@H]3CCC4=CC(=O)C=C[C@]4(C)[C@@]3(F)[C@@H](O)C[C@@]21C,1.04 ± 0.014,1.17 ± 0.11,1 ± 0.026,0.989 ± 0.011,0.876 ± 0.14
CCOc1cccc(C(=O)c2ccc(O)c(O)c2O)c1,1.03,1.085 ± 0.0071,1.07 ± 0.021,1.04 ± 0.088,0.932 ± 0.019
CC(=O)OCC1=C(C(=O)O)N2C(=O)[C@@H](NC(=O)CSc3ccncc3)[C@H]2SC1,1.05,1.065 ± 0.0071,1.14 ± 0.14,0.985 ± 0.016,1.06 ± 0.057
Nc1ncnc2c1ncn2[C@H]1C[C@H](O)[C@@H](CO)O1,1.07 ± 0.064,1.06 ± 0.021,1.01 ± 0.044,1.05 ± 0.014,1.09 ± 0.064
c1ccc(CN(CC2=NCCN2)c2ccccc2)cc1,0.9805 ± 0.0092,1.03 ± 0.055,1.08 ± 0.021,1.18 ± 0.05,1.06 ± 0.096
C[C@@H]1CC2C3C[C@H](F)C4=CC(=O)C=C[C@]4(C)[C@@]3(F)[C@@H](O)C[C@]2(C)[C@@]1(O)C(=O)COC(=O)C(C)(C)C (stereo not given in full),1.01 ± 0.021,0.925 ± 0.039,1 ± 0.025,1.16 ± 0.064,1.085 ± 0.0071
